Inconclusive results are not listed.
Assay: qHTS Assay for Lipid Storage Modulators (AID 1519)
Conditions: Drosophila S3 cells, BODIPY lipid droplet/cell ratio, laser cytometry; measured here: cell count channel max response; cells loaded with oleic acid
Summary of the method: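 Cells seeded at 5,000 per well were treated with compounds over a concentration series and loaded with oleic acid (400 uM, as added). Lipid droplet fluorescence (488 nm excitation, 500-530 nm channel) was read by laser-scanning cytometry and normalized to 20 uM Triacsin C.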

| Structure (SMILES) | max response |
| --- | --- |
| COCCNc1ncnc2ccc(-c3cccc(NS(C)(=O)=O)c3)cc12 | -7.37% |
| c1csc(CNc2ncnc3ccc(-c4ccoc4)cc23)c1 | 15.9% |
| Cc1ccccc1-c1cc(N2CCN(C)CC2)ncn1 | 3.49% |
| c1nc(NC2CCNCC2)c2cc(-c3ccoc3)ccc2n1 | 13.4% |
| COc1ncc2nc(-c3ccc(F)cc3)c(=O)n(C)c2n1 | 17.8% |
| COCCn1c(=O)c(-c2ccc(Cl)cc2)nc2cnc(Nc3ccccc3)nc21 | 10.8% |
| CN1CCN(c2ncc3nc(-c4ccc(Cl)cc4)c(=O)n(-c4ccccc4)c3n2)CC1 | 13.9% |
| CN1CCN(c2ccnc(-c3ccoc3)n2)CC1 | 20.2% |
| COc1cccc(Cn2c(=O)c(-c3cccs3)nc3cnc(N(C)C)nc32)c1 | 25.6% |
| Cc1nc2cnc(OCc3ccccc3)nc2n(C)c1=O | 13.5% |
| COc1ccccc1CCn1c(=O)c(-c2cccc(F)c2)nc2cncnc21 | 18.2% |
| CN(C)c1ncnc2ccc(-c3ccoc3)cc12 | 30.5% |
| COc1cccc(Nc2ncc3nc(CCc4ccccc4)c(=O)n(C)c3n2)c1 | 27.3% |
| COCCNc1ncnc2ccc(-c3ccccc3C)cc12 | -10.5% |
| COc1ccc(-c2nc3cnc(Oc4ccccc4)nc3n(CCC#N)c2=O)cc1 | -12.9% |
| COc1cccc(Nc2ncc3nc(-c4ccc(Cl)cc4)c(=O)n(C4CC4)c3n2)c1 | -0.959% |
| CCNc1ncc2nc(-c3cn(C)c4ccccc34)c(=O)n(C)c2n1 | 19.5% |
| CN1CCN(c2ncc3nc(-c4cccc(C#N)c4)c(=O)n(Cc4ccc(F)cc4)c3n2)CC1 | 1.09% |
| COc1ccc(Oc2ncc3nc(-c4ccc(OC)cc4)c(=O)n(C)c3n2)cc1 | -5.13% |
| Cc1nc2cnc(N3CCOCC3)nc2n(C[C@H]2CCCO2)c1=O | 10.2% |
| COc1cccc(Cn2c(=O)c(-c3ccc(F)cc3)nc3cnc(OC)nc32)c1 | 25.9% |

Same assay, conditions: Drosophila S3 cells, BODIPY lipid droplet/cell ratio, laser cytometry; measured here: lipid channel max response; cells loaded with oleic acid

| Structure (SMILES) | max response |
| --- | --- |
| Cc1ccccc1-c1nccc(NCc2cccs2)n1 | 6% |
| CN1CCN(c2ncc3nc(-c4ccc(F)cc4)c(=O)n(Cc4cccs4)c3n2)CC1 | 0.564% |
| COc1ccc(-c2nc3cnc(N4CCN(C)CC4)nc3n(Cc3cccs3)c2=O)cc1 | 18% |
| FC(F)(F)c1ccccc1-c1nc(NCCN2CCOCC2)c2ccccc2n1 | 21.5% |
| COc1ccc(-c2nc3cnc(Oc4cccc(Cl)c4)nc3n(C3CC3)c2=O)cc1 | -19.7% |
| N#CCCn1c(=O)c(-c2ccc(F)cc2)nc2cnc(N3CCOCC3)nc21 | 23% |
| Cn1c(=O)c(-c2cccs2)nc2cnc(N3CCNCC3)nc21 | 18.9% |
| CS(=O)(=O)Nc1cccc(-c2ccc3ncnc(NC4CC4)c3c2)c1 | -10.1% |
| CN1CCN(c2ncc3nc(CCc4ccccc4)c(=O)n(C4CC4)c3n2)CC1 | 14.9% |
| COCCn1c(=O)cnc2cnc(Nc3ccccc3)nc21 | -12.1% |
| Cc1ccccc1-c1ccc2ncnc(NC3CC3)c2c1 | -0.878% |
| c1cncc(CNc2ncncc2-c2cccnc2)c1 | 26.2% |
| Clc1ccccc1-c1nccc(NCc2cccs2)n1 | 18.5% |
| O=c1c(-c2ccc(F)cc2)nc2cnc(Oc3ccccc3)nc2n1Cc1cccs1 | -29.7% |
| FC(F)(F)c1ccccc1-c1nc(NCc2cccs2)c2ccccc2n1 | 10.9% |
| COc1ccc(Oc2ncc3nc(-c4cn(C)c5ccccc45)c(=O)n(C4CC4)c3n2)cc1 | 3.07% |
| COc1ccc(-n2c(=O)c(-c3ccc(F)cc3)nc3cnc(N4CCOCC4)nc32)cc1 | 4.35% |
| CC(=O)NCCNc1ncnc2ccc(-c3ccoc3)cc12 | -3.36% |
| COCCNc1ncnc2ccc(-c3cccc(NS(C)(=O)=O)c3)cc12 | -7.54% |
| c1csc(CNc2ncnc3ccc(-c4ccoc4)cc23)c1 | 14.7% |

| Structure (SMILES) | max response |
| --- | --- |
| Cc1ccccc1-c1cc(N2CCN(C)CC2)ncn1 | -4.04% |
| c1nc(NC2CCNCC2)c2cc(-c3ccoc3)ccc2n1 | 11.3% |
| COc1ncc2nc(-c3ccc(F)cc3)c(=O)n(C)c2n1 | 25.2% |
| COCCn1c(=O)c(-c2ccc(Cl)cc2)nc2cnc(Nc3ccccc3)nc21 | 12.1% |
| CN1CCN(c2ncc3nc(-c4ccc(Cl)cc4)c(=O)n(-c4ccccc4)c3n2)CC1 | 16.4% |
| CN1CCN(c2ccnc(-c3ccoc3)n2)CC1 | 20.2% |
| COc1cccc(Cn2c(=O)c(-c3cccs3)nc3cnc(N(C)C)nc32)c1 | 27.3% |
| Cc1nc2cnc(OCc3ccccc3)nc2n(C)c1=O | 17.9% |
| COc1ccccc1CCn1c(=O)c(-c2cccc(F)c2)nc2cncnc21 | 19.8% |
| CN(C)c1ncnc2ccc(-c3ccoc3)cc12 | 29.1% |
| COc1cccc(Nc2ncc3nc(CCc4ccccc4)c(=O)n(C)c3n2)c1 | 12.3% |
| COCCNc1ncnc2ccc(-c3ccccc3C)cc12 | -19.3% |
| COc1ccc(-c2nc3cnc(Oc4ccccc4)nc3n(CCC#N)c2=O)cc1 | -14% |
| COc1cccc(Nc2ncc3nc(-c4ccc(Cl)cc4)c(=O)n(C4CC4)c3n2)c1 | -5.52% |
| CCNc1ncc2nc(-c3cn(C)c4ccccc34)c(=O)n(C)c2n1 | 27.7% |
| CN1CCN(c2ncc3nc(-c4cccc(C#N)c4)c(=O)n(Cc4ccc(F)cc4)c3n2)CC1 | -4.23% |
| COc1ccc(Oc2ncc3nc(-c4ccc(OC)cc4)c(=O)n(C)c3n2)cc1 | -2.18% |
| Cc1nc2cnc(N3CCOCC3)nc2n(C[C@H]2CCCO2)c1=O | 13.9% |
| COc1cccc(Cn2c(=O)c(-c3ccc(F)cc3)nc3cnc(OC)nc32)c1 | 31.8% |
